# Assay outcomes (PubChem BioAssay)
# Pf Dd2 inh = qHTS Primary assay for Inhibitors of Plasmodium falciparum Dd2 growth in vitro; Potency, µM (highest dose often 28.9 µM), without a hit: at the highest dose activity, negative = inhibition, most hits filed as inhibitors; P. falciparum Dd2 growth, SYBR Green, 72 h; hit rate 4.3% among 120,000; AID 1347417, 2020; active = well fitted inhibition curve with a large enough effect;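 also: plate controls were DMSO vehicle for no effect and reference drug for full effect; nearly all actives have a fitted effect of over 65% in size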
#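 Infected erythrocytes (Dd2, 0.3% parasitemia, 2.5% hematocrit final) are added to compound in RPMI-1640/Albumax II medium, grown 72 h at 37C in low oxygen, then lysed with saponin/Triton-X containing SYBR Green and read by fluorescence.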
# Numbers without * were called inactive; i = inactive; [ ] = remark or other dose. Many of the other results were omitted from the sample, so hits are more common in it than they were. Potency is read from the fitted curve at half-maximal effect.
SMILES,Pf Dd2 inh
OCC1CN(C2CCC2)CC12CCN(Cc1ccc[nH]1)CC2 (stereo not drawn),-10%
CN1C[C@@H](NC(=O)c2cccnc2)C[C@H]1c1nc(-c2ccncc2)no1,-28%[44.1 µM]
CN1C[C@@H](NS(=O)(=O)c2ccccc2)C[C@H]1c1nc(-c2ccc(F)cc2)no1,-13%[44.1 µM]
COC[C@@H]1CN(C(=O)c2ncoc2-c2cccc(C)c2)C[C@H]1C(N)=O,5%
COCCNC(=O)CN1CN(c2ccccc2)C2(CCN(C(=O)NC3CCCCC3)CC2)C1=O,i
Cc1ccoc1-c1nc2ccncc2[nH]1,-3%[44.1 µM]
O=C(c1ccc(F)cc1F)N1CCC(n2cnnc2C2CC2)CC1,12%
N#Cc1ccccc1CN1CCC2(CC1)Cc1ccccc1CNC2=O,-1%
CC(C)(C)NC(=O)Cc1cccn1-c1cccc(Cl)c1,-4%
CCc1ccc(C2Sc3ccccc3NC3=C2C(=O)c2ccccc23)cc1 (stereo not drawn),2µM*
O=C(C1CCCC1)N1CC2(CCNC2)OCc2ccccc21 (stereo not drawn),-11%
CCN(CC)C(=O)CCc1c(C)nn(-c2ccccc2)c1Oc1ccccc1,10µM*
O=c1oc2c(CN3CCN(CCO)CC3)c(O)ccc2cc1-c1ccccc1,-17%
CNS(=O)(=O)c1ccc(CN2CC3(CCNCC3)CC2C(=O)O)cc1 (stereo not drawn),7%
CC(=O)N1CCN(c2nc3c(s2)CC(C(=O)Nc2cccc(C(C)(C)C)c2)CC3)CC1 (stereo not drawn),-13%
CC(=O)N1CCN(C(=O)CSCC(=O)O)C[C@H]1C(=O)N[C@H]1CCCNC1=O,24%[44.1 µM]
Cc1ccc(-c2nn3c(C)nnc3c3ccccc23)cc1S(=O)(=O)NCCO,8%
CN(C)c1cccc(C(=O)N2CCNc3cnc(Nc4cccc(C(F)(F)F)c4)nc3C2)c1,7.9µM*
COCc1nc2nc(-c3ccccc3)c(Nc3ccc(F)c(OC)c3)cc2n1C,i
COc1nc(C)c(C(=O)N2CCn3nc(CO)cc3C2)s1,-13%
CCn1cc(-c2ccncc2)cc1C(=O)NCc1cccc(F)c1,0%
CCn1nc(C)cc1C(=O)NCc1cccnc1Oc1ccccc1C,-14%
O=C(O)c1cccc(-c2cccc(C(F)(F)F)c2)c1,5%[44.1 µM]
OCC1(CN2CCCC2)CCN(C/C=C/c2ccccc2)CC1,7.1µM*
COc1ccc(-c2noc(-c3ccc(N4CCCOCC4)nc3)n2)cc1,i
SMILES,Pf Dd2 inh
O=c1[nH]c(C2CCCN(S(=O)(=O)c3ccccc3Cl)C2)nc2c1nnn2Cc1ccc(OC(F)(F)F)cc1 (stereo not drawn),i
Cc1cnc(C(=O)N2CCCN(C(=O)C3CC3)c3ccccc32)cn1,-2%
COCCOCC(=O)N1CCOc2ccc(CN3CCc4ccccc4C3)cc2C1,11µM*
O=C(c1ccc2ccccc2n1)N1CCN(C(=O)c2nnn3c2COC(c2ccccc2)C3)CC1 (stereo not drawn),6.3µM*
COC1CCC12CCN(C(=O)c1cccn1C)CC2 (stereo not drawn),8%
CCc1nc2c(c(-c3ccc(Cl)cc3)n1)CN(C(=O)c1ccccc1Cl)CC2,-30%
Cc1occc1C(=O)N1CCC2(CCCN(Cc3cccnc3)C2=O)C1 (stereo not drawn),9%
O=C(NC[C@H]1OC[C@@H](NC2CCC2)[C@@H]1O)c1ccccc1,-26%[44.1 µM]
CNC(=O)[C@@H]1CN(C(=O)Cn2nc(C(F)(F)F)cc2C)C[C@H]1CO,-6%
CC(C)NC(=O)N1CCOc2ccc(CCC(=O)NC3CCS(=O)(=O)C3)cc2C1 (stereo not drawn),5%
COc1ccc(C[C@H](NC(=O)C2=C[C@@H](NC(=O)Nc3ccccc3Br)[C@@H](O)[C@H](O)C2)C(N)=O)cc1,3%
CC(C)C(=O)N1CCC(NCCOc2ccccc2Cl)CC1,-3%
CCOc1ccc(C2Cn3nnc(-c4nc(-c5ccc(SC)cc5)no4)c3CO2)cc1 (stereo not drawn),i
CCNC(=O)N1CCCCCNC(=O)[C@@H]2CCC[C@@H]21,i
CCc1nc(-c2c3n(c(=O)n(CC(=O)Nc4ccccc4)c2=O)CCCCC3)no1,-19%
O=C(O)CCCC(=O)N1Cc2ccccc2CC2(CCCN2Cc2ccccc2)C1 (stereo not drawn),-7%
O=C([C@H]1CCC[C@H](O)C1)N(CCc1ccc(Cl)cc1)Cc1cccnc1,-14%
O=C(c1cccs1)N1CCCN(C(=O)C2CC2)c2ccccc21,-2%
CN(C)C(=O)c1ccc2c(c1)n(Cc1ccc(F)cc1)c(=O)c1ccnn12,10µM*
O=C(O)CCn1ncc2cc(OC3CCN(C(=O)Oc4ccccc4)CC3)ccc21,i
CCOc1ccccc1NC(=O)CN1C(=O)NC(c2ccccc2OCC)C2=C1COC2=O (stereo not drawn),-2%
O=C(NC1CCCC1)C1c2ccccc2C(=O)N(Cc2ccccc2)C12CCCC2 (stereo not drawn),-26%
O=C(NC1CCN(c2cc(-c3ccc(F)cc3)[nH]n2)CC1)c1cnccn1,i
COc1ccc(-n2c(C)nnc2SCc2nc(-c3ccc(OC)c(OC)c3)no2)cc1,-3%
CCC(=O)N1CCN(C2CCN(CCc3ccccc3)C2=O)CC1 (stereo not drawn),i
SMILES,Pf Dd2 inh
O=C1CCCCC(CNC(=O)c2n[nH]c(=O)c3ccccc23)N1 (stereo not drawn),-24%
COc1ccc(CN2CCn3c(nn(-c4ccc(F)cc4F)c3=O)C2)cc1,-1%
COc1ccc(-c2ccc3c(N)c(C(=O)Nc4ccc(C(F)(F)F)cc4)sc3n2)cc1OC,i
CCN1CCN(Cc2c(O)ccc3cc(-c4ccc(OC)cc4)c(=O)oc23)CC1,5.6µM*
Cc1ccc(CN2C(=O)NC3(CCCN(C(=O)c4cccc(Cl)c4)C3)C2=O)cc1 (stereo not drawn),i
Cc1cc(C)cc(NC(=O)Cn2c(N3CCCCC3)nc(C)c(C)c2=O)c1,i
CNC(=O)CCn1ncc2cc(OC3CCc4cccc(-c5ccnc(C)c5)c43)ccc21 (stereo not drawn),0%[44.1 µM]
CCCOc1ccc(C2c3c(-c4ccccc4O)n[nH]c3C(=O)N2CCc2ccccc2)cc1OCC (stereo not drawn),4.5µM*
C[S+](=O)([O-])N1Cc2ccccc2OC2(CCN(C(=O)c3cccc4[nH]ccc34)CC2)C1,-29%
Cc1ccc(-n2nc(C)c([C@@H]3C=C[C@@H](NCc4ccc(F)cc4)C3)c2C)cc1Cl,3.5µM*
COc1cc(NC(=O)Cn2ccn(Cc3ccccc3OC)c(=O)c2=O)cc(OC)c1,34%
CCn1cc(CNCc2ccc(OCC(O)CN3CCSCC3)c(OC)c2)cn1 (stereo not drawn),-4%
CN1C[C@H](NC(=O)c2ccc3c(c2)OCO3)CCC[C@@H](C(=O)NCc2cc(F)cc(F)c2)CC1=O,-10%
Cc1ccncc1C(=O)N1CC(c2nnc(-c3ccncc3)o2)C2(CCOCC2)C1 (stereo not drawn),9%
COc1ccc(NC(=O)c2ccc3c(=O)n4nc(Nc5ccccc5C)sc4nc3c2)cc1Cl,-4%
NC(=O)Cc1c[nH]c2ncc(-c3ccc(Oc4ccccc4)cc3)cc12,i
COc1cccc(Cn2c(=O)n(CC3CCC(C(=O)N4CCCCC4)CC3)c(=O)c3sccc32)c1 (stereo not drawn),10µM*
O=C(c1ccc(F)cc1)N1CCC2(CC1)COc1ccccc1[S+](=O)([O-])N2,i
CC(C)CNC(=O)C1Cn2cccc2C(=O)N1Cc1ccccc1 (stereo not drawn),i
CCC(=O)N1CCc2cc(Br)cc(S(=O)(=O)CCC(=O)Nc3ccccc3C)c21,2%
O=C1CC(c2ccccc2)N(C(=O)C2CC2)CCCN(C(=O)COc2ccccc2)CCN1 (stereo not drawn),i
O=C(NCc1ccccc1)C1CCC(=O)N1C1CCN(C(=O)c2ccc(F)cc2F)CC1 (stereo not drawn),-25%
CCOc1ccc(NC(=O)c2cc(S(=O)(=O)NC3CCCCCC3)ccc2F)cc1,4µM*
